This is an account of results in PubChem BioAssay.

Activity calls are given as the source filed them. Unless noted, no rule for the calls is given here.

Experiment [1] in a line: compounds binding Alexa647 anti-His antibody – biochemical, small-molecule microarray, 635 nm fluorescence, artefact control for SMM control protein annotation, primary screen (AID 1128).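 Also: score merges feature fluorescence with signal-to-noise for each printed compound spot.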 As to conditions: higher = more signal.
Experiment [2] relates to Human papillomavirus type 1a E7 protein (residues 1-88). Kind of experiment: HPV1a E7 small-molecule binders, primary screen, biochemical, small-molecule microarray, residues 1-88, 635 nm (AID 1129). The settings on record: small-molecule microarray binding, fluorescence 635 nm; higher = more signal.
Experiment [3] deals with Focal adhesion kinase 1 (Homo sapiens) (UniProt Q05397). Kind of experiment: PTK2 protein binding on printed compound slides – biochemical, small-molecule microarray, 635/667 nm fluorescence, BSA, DTT, primary screen (AID 1130).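 Also: composite of spot emission at 667 nm and signal to noise over triplicate slides.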 The settings on record: 635 nm fluorescence, higher = more signal.
Focal adhesion kinase 1 (Homo sapiens), sequence (Q05397 whole entry, looked up): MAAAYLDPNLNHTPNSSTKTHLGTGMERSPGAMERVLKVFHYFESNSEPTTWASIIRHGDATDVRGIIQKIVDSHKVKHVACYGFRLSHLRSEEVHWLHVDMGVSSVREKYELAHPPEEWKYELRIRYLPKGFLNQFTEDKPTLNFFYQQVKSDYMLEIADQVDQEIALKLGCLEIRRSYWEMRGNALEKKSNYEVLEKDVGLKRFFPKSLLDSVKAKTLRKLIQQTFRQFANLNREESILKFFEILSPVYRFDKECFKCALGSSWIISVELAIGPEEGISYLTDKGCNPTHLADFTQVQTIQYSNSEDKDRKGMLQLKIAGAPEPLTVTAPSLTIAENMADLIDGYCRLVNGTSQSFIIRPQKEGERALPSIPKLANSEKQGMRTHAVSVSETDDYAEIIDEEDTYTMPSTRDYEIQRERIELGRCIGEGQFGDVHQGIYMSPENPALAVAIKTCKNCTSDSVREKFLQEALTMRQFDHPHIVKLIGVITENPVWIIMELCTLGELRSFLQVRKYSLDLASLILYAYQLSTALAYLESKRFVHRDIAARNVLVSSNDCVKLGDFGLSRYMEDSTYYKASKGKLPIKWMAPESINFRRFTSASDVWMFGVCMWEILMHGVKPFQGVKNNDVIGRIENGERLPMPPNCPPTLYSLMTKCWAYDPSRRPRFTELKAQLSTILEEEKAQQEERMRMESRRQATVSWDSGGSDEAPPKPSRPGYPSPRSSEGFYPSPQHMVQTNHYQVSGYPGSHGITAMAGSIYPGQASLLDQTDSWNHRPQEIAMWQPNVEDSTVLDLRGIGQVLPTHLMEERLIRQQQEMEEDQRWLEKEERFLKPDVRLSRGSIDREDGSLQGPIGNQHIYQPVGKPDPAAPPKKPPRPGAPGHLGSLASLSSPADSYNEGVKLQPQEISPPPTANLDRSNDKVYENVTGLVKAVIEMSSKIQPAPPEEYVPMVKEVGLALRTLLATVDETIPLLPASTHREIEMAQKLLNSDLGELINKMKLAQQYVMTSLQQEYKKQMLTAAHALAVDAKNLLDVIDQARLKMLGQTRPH
For experiment [4], the system named is Fibrinogen (Alexa647-labelled). Kind of experiment: Alexa647-fibrinogen binding to printed small molecules – biochemical, small-molecule microarray, 635/667 nm fluorescence, artefact control for SMM control-protein annotation, profiling panel (AID 1131).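 Also: z-score merges 667 nm fluorescence with per-spot signal-to-noise over triplicate slides.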 The settings on record: fibrinogen-A647 binding fluorescence, higher = more signal.
For experiment [5], the target named is Follistatin (Homo sapiens) (UniProt P19883). Kind of experiment: FST protein binding to printed compounds – biochemical, small-molecule microarray, 635/667 nm fluorescence, primary screen (AID 1132). The settings on record: 635 nm fluorescence, higher = more signal.
Follistatin (Homo sapiens), sequence (P19883 whole entry, looked up): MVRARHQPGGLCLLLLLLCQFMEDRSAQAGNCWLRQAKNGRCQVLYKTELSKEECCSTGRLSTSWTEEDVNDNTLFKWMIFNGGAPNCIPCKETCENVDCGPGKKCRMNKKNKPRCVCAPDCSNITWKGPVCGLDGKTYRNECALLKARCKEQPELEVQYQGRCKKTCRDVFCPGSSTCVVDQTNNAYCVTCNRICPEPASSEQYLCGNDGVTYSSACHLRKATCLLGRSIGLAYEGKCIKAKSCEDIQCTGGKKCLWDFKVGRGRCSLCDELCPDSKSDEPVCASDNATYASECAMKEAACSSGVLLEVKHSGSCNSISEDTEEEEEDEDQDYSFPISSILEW
Experiment [6] has as its target Fibroblast growth factor 2 (Homo sapiens) (UniProt P09038). Nature of the experiment: basic fibroblast growth factor binding to printed compounds – biochemical, small-molecule microarray, 635/667 nm fluorescence, primary screen (AID 1133). The settings on record: FGF2, fluorescence 635/667, higher = more signal.
Experiment [7] can be described thus: JC-1 mitochondrial potential readout, lung cancer cells – cell-based, A549, JC-1 fluorescence, basal, 24 h, 100 nL, profiling panel (AID 1138).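 Also: A549 lung adenocarcinoma cells under basal conditions with no added stimulus; test concentration not given here.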 As to conditions: higher = more signal.
In a further experiment the test system is Lefty1. Kind of experiment: Lefty1 protein binding to printed compounds – biochemical, small-molecule microarray, 635/667 nm fluorescence, primary screen (AID 1139). The settings on record: fluorescence 635/667, higher = more signal.
In experiment [8] the test system is wheat germ agglutinin (Triticum aestivum), Alexa647-labelled. Kind of experiment: Alexa647-WGA lectin binding to printed small molecules – biochemical, small-molecule microarray, 635/667 nm fluorescence, artefact control for SMM control-protein annotation, profiling panel (AID 1140).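 Also: score merges 667 nm feature emission with signal to noise over triplicate slides.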 As to conditions: WGA-A647 binding, 635 nm fluorescence, higher = more signal.
In experiment [9] the target is Luciferin 4-monooxygenase (Photinus pyralis) (UniProt P08659). Nature of the experiment: inhibition of purified Photinus pyralis luciferase – biochemical, luminescence, purified enzyme, 2006 set, primary screen (AID 1141).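 Also: cell-free assay with purified firefly luciferase at 100 ng per well in PBS; test concentration not given here.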 As to conditions: purified firefly luciferase, SteadyGlo luminescence, 30 min; higher = more signal, called active from +8 up or from −8 down.
Luciferin 4-monooxygenase (Photinus pyralis), sequence (P08659 whole entry, looked up): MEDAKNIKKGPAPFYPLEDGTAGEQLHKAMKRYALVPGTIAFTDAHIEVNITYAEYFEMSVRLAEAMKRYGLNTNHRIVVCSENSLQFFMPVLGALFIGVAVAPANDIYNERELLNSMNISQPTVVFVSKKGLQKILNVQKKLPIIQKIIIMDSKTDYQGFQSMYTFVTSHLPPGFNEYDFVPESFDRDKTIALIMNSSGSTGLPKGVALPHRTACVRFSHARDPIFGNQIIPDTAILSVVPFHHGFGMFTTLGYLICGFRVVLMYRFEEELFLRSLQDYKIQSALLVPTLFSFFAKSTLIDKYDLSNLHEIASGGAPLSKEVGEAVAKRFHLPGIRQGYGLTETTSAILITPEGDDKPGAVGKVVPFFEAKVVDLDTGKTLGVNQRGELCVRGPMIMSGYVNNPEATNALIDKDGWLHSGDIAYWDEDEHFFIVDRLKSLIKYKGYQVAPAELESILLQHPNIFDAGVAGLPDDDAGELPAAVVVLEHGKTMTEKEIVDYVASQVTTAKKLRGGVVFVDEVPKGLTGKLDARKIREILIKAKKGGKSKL
Experiment [10] deals with Wnt5a (protein binding on small-molecule microarray). Kind of experiment: small molecules binding Wnt5a protein – biophysical, small-molecule microarray, 635/667 nm fluorescence, primary screen (AID 1142).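 Also: fluorescence read at 667 nm with signal to noise per printed feature.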 The settings on record: 635 nm fluorescence, higher = more signal.
Experiment [11] can be described thus: ATP-based viability of Huh7 replicon cells – cell-based, CellTiter-Glo luminescence, basal, 48 h, cytotoxicity control for HCV replication inhibitor project, primary screen (AID 1143).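 Also: Huh7 hepatoma cells carrying a hepatitis C replication reporter with no stimulus; test concentration not given here.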 As to conditions: higher = more signal, called active from +8 up or from −8 down.
Experiment [12] is described as follows: Pseudomonas biofilm growth suppression – PAO1 strain, BacTiter-Glo luminescence, LB-PBS, primary screen (AID 1144). The settings on record: P. aeruginosa PAO1 biofilm, 12 h, higher = more signal.
The nature of experiment [13]: basal CRE-LacZ reporter activity in PC12 – cell-based, unstimulated, primary screen (AID 1145). The settings on record: no forskolin, luminescence, 4.5 h, higher = more signal, called active from +8 up or from −8 down.
The nature of experiment [14]: forskolin-driven CRE-LacZ activity in PC12 – cell-based, CRE-LacZ reporter, forskolin-stimulated, primary screen (AID 1146).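 Also: PC12 cells with 6xCRE LacZ reporter stimulated by forskolin 10 µM; beta-galactosidase reporter signal reflecting CREB driven transcription.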 As to conditions: luminescence, 4.5 h, higher = more signal, called active from +8 up or from −8 down.
For experiment [15], the target named is Streptavidin (Streptomyces avidinii) (UniProt P22629). Nature of the experiment: compounds binding control protein streptavidin – biophysical, small-molecule microarray, 635/667 nm fluorescence, artefact control for SMM compound annotation, primary screen (AID 1147).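 Also: signal reflects streptavidin binding to arrayed compounds as a control protein.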 As to conditions: higher = more signal.
Streptavidin (Streptomyces avidinii), sequence (P22629 whole entry, looked up): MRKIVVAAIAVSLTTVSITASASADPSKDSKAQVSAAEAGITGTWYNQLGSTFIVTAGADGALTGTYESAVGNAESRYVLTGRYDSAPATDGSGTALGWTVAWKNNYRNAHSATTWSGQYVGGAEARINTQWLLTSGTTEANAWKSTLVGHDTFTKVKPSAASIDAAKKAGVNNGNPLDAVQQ
Experiment [16] in a line: probe aInhba binding on compound microarray – biochemical, small-molecule microarray, 635/667 nm fluorescence, primary screen (AID 1148).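 Also: score merges 667nm spot fluorescence with signal-to-noise for antibody binding to printed compounds.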 The settings on record: higher = more signal.
For experiment [17], the target named is Torsin-1A (Homo sapiens) (UniProt O14656). Kind of experiment: TOR1A wild-type binding on microarray – cell lysate, small-molecule microarray, lysate, 635/667 nm, primary screen (AID 1149). As to conditions: COS7 hTOR1A-WT lysate, 635 nm fluorescence, higher = more signal.
Torsin-1A (Homo sapiens), sequence (O14656 whole entry, looked up): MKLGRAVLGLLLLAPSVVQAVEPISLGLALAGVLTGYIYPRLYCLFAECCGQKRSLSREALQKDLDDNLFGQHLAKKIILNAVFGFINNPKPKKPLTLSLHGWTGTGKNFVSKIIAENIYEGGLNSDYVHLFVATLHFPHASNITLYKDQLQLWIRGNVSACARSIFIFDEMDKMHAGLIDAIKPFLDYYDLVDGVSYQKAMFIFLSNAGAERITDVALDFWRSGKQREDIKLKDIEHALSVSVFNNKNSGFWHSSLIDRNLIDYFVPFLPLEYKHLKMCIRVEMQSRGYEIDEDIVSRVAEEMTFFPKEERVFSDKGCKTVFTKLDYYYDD
For experiment [18] the target is unchanged. Kind of experiment: torsin A mutant lysate binding on microarrays – cell lysate, small-molecule microarray, COS7 lysate, 635/667 nm fluorescence, primary screen (AID 1150).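 Also: score pools 667 nm emission and signal to noise measuring lysate protein binding.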 As to conditions: COS7 hTOR1A mutant lysate, 635 nm fluorescence, higher = more signal.
Experiment [19] has as its system Sonic hedgehog protein (Shh). Nature of the experiment: Sonic hedgehog microarray binding compounds – biochemical, small-molecule microarray, 635/667 nm fluorescence, primary screen (AID 1151).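 Also: Shh protein binding to compounds spotted on small-molecule microarray slides; score combines spot fluorescence intensity with signal-to-noise across triplicate slides.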 The settings on record: 635 nm fluorescence, higher = more signal.

Fibroblast growth factor 2 (Homo sapiens), sequence (P09038 whole entry, looked up): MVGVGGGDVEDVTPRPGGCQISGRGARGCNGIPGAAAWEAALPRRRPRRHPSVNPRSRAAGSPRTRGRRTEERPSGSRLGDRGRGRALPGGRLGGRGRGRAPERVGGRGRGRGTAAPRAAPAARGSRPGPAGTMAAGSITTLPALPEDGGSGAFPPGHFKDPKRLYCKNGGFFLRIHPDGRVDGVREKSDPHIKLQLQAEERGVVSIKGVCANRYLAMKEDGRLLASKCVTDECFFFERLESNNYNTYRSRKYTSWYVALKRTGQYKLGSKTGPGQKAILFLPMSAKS

For `CC[C@H]1C2=C3C(CC[C@H]4C(OCc5ccc(F)cc5C(F)(F)F)OC[C@](C)([C@@H]34)N(C(=O)OC(C)(C)C)C2)C2COC(=O)OCC21` (stereo not given in full), the composite z-score is 0.0812 in experiment [1]; 1.17 in [2]; 1.55 in [3]; 0.979 in experiment [4]; 0.432 in [5]; -1.39 in experiment [6]. Besides, the composite z-score was -0.233 with Lefty1; 0.688 in experiment [8]; 0.0641 in [10]; 1.44 in experiment [15]; 0.0003 in experiment [16]; 0.246 in the experiment with Torsin-1A (Homo sapiens) [17]. Moreover, the composite z-score in the experiment with Torsin-1A (Homo sapiens) [18] came out at 0.666; in experiment [19] it was 0.0392. For the same compound, the z-score in [7] is 1.86; in [9] it was -0.198 (inactive); in experiment [11], -2.57 (inactive); in experiment [12], 0.265 (inactive); in experiment [13] it was 0.576 (inactive); in experiment [14], 0.204 (inactive).
On to `CN(C)CCCCNC(=O)[C@H]1C[C@H]2C(=O)N3CCC[C@H]3C(=O)N2[C@H]1c1ccc(O)cc1`, for which the composite z-score in [1] was -0.268; in experiment [2], -1.6; in experiment [3], -0.401; in [4] it was -1.05; in [5], 0.443; in experiment [6], -1.01. Also, the composite z-score was -0.428 in the experiment with Lefty1; -0.534 in [8]; -1 in experiment [10]; -1.34 in experiment [15]; -0.643 in [16]; -1.3 in the experiment with Torsin-1A (Homo sapiens) [17]. Moreover, the composite z-score in the experiment with Torsin-1A (Homo sapiens) [18] is -1.04; in [19], -0.229. Also, the z-score in [7] was -0.983; in experiment [9], 0.501 (inactive); in [11], -2.49 (inactive); in experiment [12], -1.5 (inactive); in experiment [13] it was -0.667 (inactive); in experiment [14] it was -0.942 (inactive).
In the case of `COCCCNC(=O)[C@]1(Cc2ccccc2N=[N+]=[N-])N=C(c2ccc(OCCCO)cc2)O[C@@H]1c1ccccc1N=[N+]=[N-]`, the composite z-score in [1] is 2.22; in experiment [2] it was 1.19; in experiment [3], 0.356; in [4] it was 0.983; in experiment [5] it was 0.778; in experiment [6], -0.165. Also, the composite z-score with Lefty1 was -0.252; in experiment [8] it was 0.676; in experiment [10], 0.497; in experiment [15], 1.25; in [16] it was -0.0011; with Torsin-1A (Homo sapiens) [17], 0.238. In addition, the composite z-score with Torsin-1A (Homo sapiens) [18] is 0.605; in experiment [19], -0.973. Besides, the z-score in experiment [7] was -0.214; in experiment [9] it was -3.27 (inactive); in experiment [11] it was -4.87 (inactive); in experiment [12], 0.524 (inactive); in experiment [13], 0.432 (inactive); in experiment [14], -1.98 (inactive).
As for `CCC[C@@H]1C[C@@]1(CCC)[C@@H](NP(=O)(c1ccccc1)c1ccccc1)c1ccc(Cl)cc1`, the composite z-score was -0.649 in [1]; -0.472 in [2]; -0.371 in experiment [3]; -0.428 in experiment [4]; -0.216 in experiment [5]; -0.475 in [6]. In addition, the composite z-score was -0.413 in the experiment on Lefty1; -0.619 in experiment [8]; -0.298 in [10]; -0.749 in [15]; -0.232 in experiment [16]; -0.753 with Torsin-1A (Homo sapiens) [17]. In addition, the figures for the composite z-score (with Torsin-1A (Homo sapiens) [18]; in [19]) were -0.731 and -0.447, respectively. Besides, the z-score in experiment [7] was -1.22; in [9], 1.71 (inactive); in [11] it was -1.4 (inactive); in experiment [12], 0.22 (inactive); in experiment [13], 0.0007 (inactive); in experiment [14], -0.113 (inactive).
With `CCOC(=O)C1=CC[C@@H](c2ccccc2C(F)(F)F)N(S(=O)(=O)c2ccc(C)cc2)C1`, the composite z-score in experiment [1] amounted to 1.62; in experiment [2] it was 1.18; in [3], 0.406; in experiment [4], 0.836; in experiment [5] it was 0.877; in experiment [6], 0.633. Moreover, the composite z-score in the experiment on Lefty1 is -0.356; in [8] it was 0.989; in [10], 0.658; in [15], 0.867; in [16], 0.693; with Torsin-1A (Homo sapiens) [17] it was -0.117. The composite z-score came to 2.07 with Torsin-1A (Homo sapiens) [18] and 0.0555 in experiment [19]. In addition, the z-score in [7] was 1.9; in [9] it was 0.515 (inactive); in experiment [11], -5.24 (inactive); in experiment [12], -0.0874 (inactive); in experiment [13], 0.238 (inactive); in [14], -0.596 (inactive).
As for `CN(C)C(=O)[C@@]1(Cc2ccccc2N=[N+]=[N-])COC(c2ccc(OCCCO)cc2)=N1`, the composite z-score in [1] is 0.869; in experiment [2] it was 1.22; in [3], 0.947; in [4] it was 1; in experiment [5], 1.32; in experiment [6], 1.76. The composite z-score is -0.349 in the experiment on Lefty1; 0.51 in experiment [8]; 0.932 in [10]; 0.726 in experiment [15]; -0.0171 in experiment [16]; 0.425 in the experiment with Torsin-1A (Homo sapiens) [17]. Moreover, the composite z-score was 0.837 in the experiment with Torsin-1A (Homo sapiens) [18] and -0.215 in [19]. The z-score is 1.76 in experiment [7]; -3.71 (inactive) in experiment [9]; -2.68 (inactive) in experiment [11]; 0.618 (inactive) in experiment [12]; 0.942 (inactive) in experiment [13]; 0.646 (inactive) in [14].
